Here are results for 38 compounds from the antibiotic and cytotoxicity screens of Wong et al. (2023).

The campaign covered roughly 39,000 compounds. About 1,500 (3.8%) were called active. The list comes from a sample in which actives are over-represented; it also holds similar structures and randomly drawn compounds.

The test concerns HSkMC (human skeletal muscle cells). The experiment in a line: cytotoxicity call (relative viability < 0.9). The note with it: 10 µM.
As for `C[C@@H]1CCCCO[C@H](CN(C)C(=O)c2ccccc2)[C@@H](C)CN([C@@H](C)CO)C(=O)c2cc(NS(=O)(=O)c3cccs3)ccc2O1`, the cytotoxicity call was “inactive”.

As for `C[C@H]1CN([C@@H](C)CO)C(=O)Cc2cc(NC(=O)Nc3ccc4c(c3)OCO4)ccc2O[C@@H]1CN(C)Cc1ccc(Cl)c(Cl)c1`, the cytotoxicity call is “inactive”.

With `O=C(C[C@@H]1CC=CCC[C@H](Cc2ccc(F)cc2)C(=O)OC[C@@H](Cc2c[nH]c3ccccc23)NC1=O)N[C@@H](CO)Cc1ccccc1`, the cytotoxicity call was “inactive”.

For `C[C@@H]1CN([C@@H](C)CO)C(=O)c2c(c3ccccc3n2C)-c2ccccc2CO[C@H]1CN(C)C(=O)[C@H](C)c1ccccc1`, the cytotoxicity call was “inactive”.

Regarding `O=C1OC2(c3ccc(O)cc3Oc3cc(O)ccc32)c2ccccc21`, the cytotoxicity call was “inactive”.

For the compound `COc1ccc(S(=O)(=O)Nc2ccc3c(c2)C(=O)N([C@H](C)CO)C[C@@H](C)[C@@H](CN(C)Cc2ccc(Cl)c(Cl)c2)O3)cc1`, the cytotoxicity call is “inactive”.

On to `C[C@@H]1CN([C@@H](C)CO)C(=O)c2cc(C#Cc3ccncc3)cnc2O[C@H]1CN(C)C(=O)c1ccccc1F`, for which the cytotoxicity call is “inactive”.

With `S=C(NCCCc1cnc[nH]1)NCCCN(Cc1ccc(Cl)c(Cl)c1)c1ccc(Br)cn1`, the cytotoxicity call is “active”.

For `O=C(C[C@@H]1C[C@H]2c3cc(NS(=O)(=O)c4ccc(F)cc4)ccc3O[C@H]2[C@H](CO)O1)NCc1ccccn1`, the cytotoxicity call is “inactive”.

In the case of `CN1CCN(C(=O)C[C@@H]2CC[C@@H]3[C@H](COC[C@H](O)CN3Cc3ccc(Oc4ccccc4)cc3)O2)CC1`, the cytotoxicity call was “inactive”.

Turning to `C[C@H]1CN([C@@H](C)CO)C(=O)c2cc(NC(=O)Nc3cccc4ccccc34)ccc2O[C@@H]1CN(C)Cc1ccc(C(=O)O)cc1`, the cytotoxicity call was “inactive”.

On to `C[C@@H]1CCCCO[C@@H](CN(C)Cc2ccc(C(F)(F)F)cc2)[C@H](C)CN([C@@H](C)CO)C(=O)c2cc(NC(=O)Nc3ccc4c(c3)OCO4)ccc2O1`, for which the cytotoxicity call is “inactive”.

For `COCC(=O)Nc1ccc2c(c1)OC[C@@H](C)N(C(=O)c1ccccc1F)C[C@@H](C)[C@@H](OC)CN(C)C2=O`, the cytotoxicity call is “inactive”.

Turning to `C[C@@H]1CN([C@@H](C)CO)C(=O)c2cc(NC(=O)Nc3ccc(C(F)(F)F)cc3)ccc2O[C@@H](C)CCCCO[C@@H]1CN(C)Cc1ccc(C(F)(F)F)cc1`, the cytotoxicity call is “inactive”.

Consider `C[C@H]1CN([C@@H](C)CO)C(=O)Cc2cc(NC(=O)Nc3ccc(F)cc3)ccc2O[C@H]1CN(C)Cc1ccc(-c2ccccc2)cc1`, for which the cytotoxicity call is “active”.

Regarding `C[C@@H]1CN([C@H](C)CO)C(=O)Cc2cc(NC(=O)Nc3ccccc3)ccc2O[C@@H]1CN(C)Cc1ccc(-c2ccccc2)cc1`, the cytotoxicity call was “active”.

As for `Cc1noc(C)c1S(=O)(=O)Nc1ccc2c(c1)C(=O)N([C@@H](C)CO)C[C@H](C)[C@@H](CN(C)C(=O)Nc1ccc(C(F)(F)F)cc1)OCCCC[C@@H](C)O2`, the cytotoxicity call was “inactive”.

Consider `C[C@H]1CCCCO[C@@H](CN(C)Cc2ccccc2)[C@@H](C)CN([C@@H](C)CO)C(=O)c2cc(NC(=O)Nc3ccc(C(F)(F)F)cc3)ccc2O1`, for which the cytotoxicity call is “active”.

`C[C@@H]1CN([C@H](C)CO)C(=O)c2cc(NC(=O)Nc3ccccc3)ccc2O[C@@H]1CN(C)Cc1ccc(Cl)c(Cl)c1`: the cytotoxicity call is “inactive”.

As to `C[C@@H]1CCCCO[C@H](CN(C)Cc2ccc(C(F)(F)F)cc2)[C@@H](C)CN([C@@H](C)CO)C(=O)c2cc(NS(=O)(=O)c3ccc(Cl)cc3)ccc2O1`, the cytotoxicity call is “active”.

As to `C[C@@H]1CCCCO[C@@H](CN(C)Cc2ccccc2)[C@H](C)CN([C@H](C)CO)C(=O)c2cc(NC(=O)Nc3cccc4ccccc34)ccc2O1`, the cytotoxicity call was “inactive”.

As for `CN1CCN(C(=O)C[C@H]2C=C[C@@H](NC(=O)Cc3ccccn3)[C@H](CO)O2)CC1`, the cytotoxicity call was “inactive”.

Take `C[C@H]1CN([C@@H](C)CO)C(=O)c2cc(NC(=O)Nc3ccc(C(F)(F)F)cc3)ccc2O[C@@H]1CN(C)C(=O)NC1CCCCC1`: the cytotoxicity call is “inactive”.

Turning to `C=c1cc(C)ccc1=C1NN=C(NC(=O)CC)O1`, the cytotoxicity call was “inactive”.

On to `C[C@@H]1CN([C@H](C)CO)C(=O)Cc2cc(NC(=O)Nc3ccc(C(F)(F)F)cc3)ccc2O[C@@H]1CN(C)CC1CCCCC1`, for which the cytotoxicity call was “active”.

With `O=C1CN(S(=O)(=O)Cc2ccccc2)C[C@H]2[C@@H](c3ccc(C#Cc4ccc(F)cc4)cc3)[C@H](CO)N12`, the cytotoxicity call was “inactive”.

As for `COc1ccc(S(=O)(=O)N(C)C[C@H]2OCCCC[C@@H](C)Oc3ccc(NC(=O)Nc4ccc(C(F)(F)F)cc4)cc3C(=O)N([C@@H](C)CO)C[C@H]2C)cc1`, the cytotoxicity call was “active”.

For `Cc1ccc(S(=O)(=O)C[C@H](C)N2CCOCC2)c(S(=O)(=O)C[C@@H](C)N2CCOCC2)c1`, the cytotoxicity call was “inactive”.

Consider `Cc1cc(C(=O)Nc2cccc3c2O[C@@H](CN(C)C(=O)Nc2ccc4c(c2)OCO4)[C@@H](C)CN([C@H](C)CO)C3=O)n(C)n1`, for which the cytotoxicity call is “inactive”.

As to `C[C@@H]1CN([C@@H](C)CO)C(=O)c2cc(NC(=O)CCN3CCOCC3)ccc2O[C@@H]1CN(C)S(C)(=O)=O`, the cytotoxicity call is “inactive”.

Turning to `CN(C)Cc1ccc([C@@H](N)c2ccncc2)cc1`, the cytotoxicity call was “inactive”.

Turning to `C[C@@H](NC(=O)C[C@H]1CC[C@@H](NC(=O)CN2CCOCC2)[C@H](CO)O1)c1ccccc1`, the cytotoxicity call was “inactive”.

As for `CO[C@H]1CN(C)C(=O)c2cc(NC(=O)Nc3cccc(Cl)c3)ccc2OC[C@H](C)N(C(=O)Nc2c(C)noc2C)C[C@H]1C`, the cytotoxicity call was “inactive”.

As for `CC(C)c1onc(-c2c(Cl)cccc2Cl)c1COc1ccc(C=Cc2cccc(C(=O)O)c2)c(Cl)c1`, the cytotoxicity call was “inactive”.

On to `C[C@@H]1CN([C@@H](C)CO)C(=O)c2cccc(NC(=O)c3nc4ccccc4s3)c2O[C@H]1CN(C)S(=O)(=O)c1cn(C)cn1`, for which the cytotoxicity call was “inactive”.

For `O=C(Nc1ccc(-c2nc3cc(NC(=O)c4ccccc4[N+](=O)[O-])ccc3o2)cc1)c1ccccc1[N+](=O)[O-]`, the cytotoxicity call is “inactive”.

Consider `C[C@@H]1CN([C@H](C)CO)C(=O)c2cccc(NC(=O)NC3CCCCC3)c2O[C@H]1CN(C)C(=O)Nc1ccc(C(F)(F)F)cc1`, for which the cytotoxicity call is “inactive”.

Regarding `COc1ccccc1C#Cc1ccc2c(c1)O[C@@H](CN(C)Cc1cccnc1)[C@@H](C)CN([C@@H](C)CO)S2(=O)=O`, the cytotoxicity call was “inactive”.
